# Results filed as inconclusive are left out. Values without a mark were called inactive. Calls of active or inactive are those of the source. Unless noted, the call rests on the fitted dose curve; in most records, active means well fitted activation curve with a large enough effect in the repeat runs; inconclusive means weak or mixed curves, or effect the other way; inactive means no such curve, though single readings can be large or run the other way.
# Assay: qHTS assay to identify small molecule antagonists of the estrogen related receptor signaling pathway with the pleiotropic PPARgamma coactivator (PGC) from Tox21 10K library (AID 1224841; call rule not given here; further: actives are mostly falling curves and most rising ones were filed inactive; nearly all actives have a fitted effect of over 50% in size)
# Conditions: PGC/ERR reporter cell line, ONE-Glo luciferase, 18 h; series mostly up to 92.4 µM; activity, negative = inhibition: at the top concentration
# Outline: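 One-Glo luminescence, measured after half an hour at room temperature, quantified reporter output of PGC/ERR cells. These had been plated at 2,000 per well, incubated 6 h, dosed with compounds in DMSO, then kept 18 h at 37 C.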
# On the % scale 0 is the no-effect control and ±100 the full control effect.
row,SMILES,"activity, negative = inhibition"
1,C=C(C)[C@@H]1CCC2=CCC[C@@H](C)[C@]2(C)C1,6.59%
2,Oc1c(I)cc(I)c2cccnc12,182% [at 42.5 µM]
3,CN1CCCC(n2nc(Cc3ccc(Cl)cc3)c3ccccc3c2=O)CC1 (stereo not given),-5.01% [at 42.5 µM]
4,CCCCCCC(C)(C)C(=O)O,-23.1%
5,Cc1cccc(N(C)C(=S)Oc2ccc3c(c2)CCC3)c1,-20.5% [at 42.5 µM]
6,O=C1c2ccccc2C(=O)c2c(O)c(O)cc(O)c21,-30.8%
7,CC1CC(OC(=O)C(O)c2ccccc2)CC(C)(C)N1C (stereo not given),5.97% [at 42.5 µM]
8,CC(CCC(=O)O)C(=O)O (stereo not given),2.04%
9,CCCCCC[C@@H](O)C/C=C\CCCCCCCC(=O)OCC(O)CO (stereo not given in full),2.28%
10,CCOC(=O)/C=C/C(=O)OCC,7.53%
11,O=c1[nH]c2ccc(Cl)cc2o1,2.02%
12,O=C1Cc2cc(Cl)ccc2N1,-9.02% [at 42.5 µM]
13,CCC(C)COC(C)=O (stereo not given),2.1%
14,N#[N+]c1ccc2c(S(=O)(=O)[O-])cccc2c1O,-23.7%
15,CC(=O)OCC(=O)NCCCOc1cccc(CN2CCCCC2)c1,8.7% [at 42.5 µM]
16,CC(=O)Nc1ccc(C)cc1C,0.469%
17,CCCCCC[C@@H](O)C/C=C\CCCCCCCC(=O)O,0.771%
18,NCCNCCO,-2.47%
19,CCOC(=O)c1ccc(I)cc1,405%
20,CC(=O)c1ccc([N+](=O)[O-])cc1,-11.2%
21,CC[N+](CC)(CCNC(=O)C(=O)NCC[N+](CC)(CC)Cc1ccccc1Cl)Cc1ccccc1Cl,5.51% [at 42.5 µM]

# Assay: qHTS assay to identify small molecule agonists of the estrogen related receptor signaling pathway with the pleiotropic PPARgamma coactivator (PGC) from Tox21 10K library (AID 1224842); further: nearly all actives have a fitted effect of over 15% in size; further: potency means the concentration at half of the fitted maximal effect
# Conditions: PGC/ERR reporter cell line, luciferase ONE-Glo, 18 h; series mostly up to 92.4 µM; activation: at the top concentration
# Outline: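 PGC/ERR reporter cells (NTP line) were seeded 2,000 per well, rested 6 h at 37 C/5% CO2, then pin-dosed with compounds in DMSO for 18 h at 37 C; luciferase read by One-Glo luminescence after 30 min at room temperature.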
SMILES,activation,Potency
C=C(C)[C@@H]1CCC2=CCC[C@@H](C)[C@]2(C)C1,2.04%,–
CN1CCCC(n2nc(Cc3ccc(Cl)cc3)c3ccccc3c2=O)CC1 (stereo not given),-1.24% [at 42.5 µM],–
CCCCCCC(C)(C)C(=O)O,-7.06%,–
Cc1cccc(N(C)C(=S)Oc2ccc3c(c2)CCC3)c1,-5.62% [at 42.5 µM],–
O=C1c2ccccc2C(=O)c2c(O)c(O)cc(O)c21,-9.52%,–
CC1CC(OC(=O)C(O)c2ccccc2)CC(C)(C)N1C (stereo not given),1.89% [at 42.5 µM],–
CC(CCC(=O)O)C(=O)O (stereo not given),0.974%,–
CCCCCC[C@@H](O)C/C=C\CCCCCCCC(=O)OCC(O)CO (stereo not given in full),0.703%,–
CCOC(=O)/C=C/C(=O)OCC,2.17%,–
C[C@@H]1CN(CCCn2c3ccccc3c3ccccc32)C[C@H](C)N1,-35.6% [at 42.5 µM],–
O=c1[nH]c2ccc(Cl)cc2o1,0.624%,–
O=C1Cc2cc(Cl)ccc2N1,-2.11% [at 42.5 µM],–
CCC(C)COC(C)=O (stereo not given),-0.602%,–
N#[N+]c1ccc2c(S(=O)(=O)[O-])cccc2c1O,-7.33%,–
Cc1cc(O)c(C)c(C)c1O,-5.68% [at 42.5 µM],–
CC(=O)OCC(=O)NCCCOc1cccc(CN2CCCCC2)c1,2.49% [at 42.5 µM],–
CC(=O)Nc1ccc(C)cc1C,0.159%,–
COC(=O)c1nc(Cl)c(Cl)nc1N,-37.7% [at 42.5 µM],–
CCCCCC[C@@H](O)C/C=C\CCCCCCCC(=O)O,0.162%,–
NCCNCCO,0.307%,–
Cc1ccc2c(Br)cc(Br)c(O)c2n1,-36.8% [at 42.5 µM],–
CCOC(=O)c1ccc(I)cc1,–,4.9 µM (active)
CC(=O)c1ccc([N+](=O)[O-])cc1,1.06%,–
CC[N+](CC)(CCNC(=O)C(=O)NCC[N+](CC)(CC)Cc1ccccc1Cl)Cc1ccccc1Cl,-0.204% [at 42.5 µM],–
